# MITF inhib: inhibitors of MITF, primary screen, MITF inhibitor project, cell-based, luminescence | TRPM1 promoter luciferase, 24 h | 0.28% of 37,000 active | inhibition, % (no concentration beside the values); in the data active means inhibition above about 85%; inconclusive means no clear call, values can overlap the other calls; inactive means below about 68%;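 further: human melanocyte line stably carrying TRPM1 promoter luciferase reporter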
# STK33 kin inh: STK33 kinase inhibitors, primary screen, biochemical, luminescence, ADP-Glo, MBP substrate; inhibition, % at 12.5 µM; 0.44% of 27,000 active; AID 2322, 2010; in the data active means inhibition above about 20%; inconclusive means no clear call, values can overlap the other calls
# Target sequence (Q9BYT3 whole entry, looked up): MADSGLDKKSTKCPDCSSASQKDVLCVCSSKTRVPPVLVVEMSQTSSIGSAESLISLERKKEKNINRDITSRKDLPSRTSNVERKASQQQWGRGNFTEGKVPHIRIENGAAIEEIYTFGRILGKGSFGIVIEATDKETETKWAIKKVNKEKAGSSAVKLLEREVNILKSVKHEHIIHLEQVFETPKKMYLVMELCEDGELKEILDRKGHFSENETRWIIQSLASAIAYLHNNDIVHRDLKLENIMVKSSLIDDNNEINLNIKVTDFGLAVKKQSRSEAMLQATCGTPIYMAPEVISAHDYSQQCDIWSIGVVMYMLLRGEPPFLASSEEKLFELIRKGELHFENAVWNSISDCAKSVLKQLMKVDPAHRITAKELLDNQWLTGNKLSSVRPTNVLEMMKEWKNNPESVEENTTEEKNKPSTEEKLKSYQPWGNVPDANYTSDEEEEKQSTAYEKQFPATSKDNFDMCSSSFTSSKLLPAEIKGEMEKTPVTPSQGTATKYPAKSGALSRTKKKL
# NOMO-1 viab: NOMO-1 AML cell viability reduction, primary screen, STK33 inhibitor project, CellTiter-Glo luminescence | NOMO-1 AML viability, 72 h | inhibition, % (no concentration beside the values) | 7.5% of 37,000 active | AID 2330, 2010; in the data active means inhibition above about 80%; inconclusive means no clear call, values can overlap the other calls
# mut p53 react: mutant p53 pathway re-activators, primary screen, cell-based, SW480, luciferase, single point, HTS. SW480 PUMA-promoter luciferase, p53 mutant reactivation. activation, % at 9.98 µM. 1.5% of 28,000 active. AID 624151, 2012; in the data active means activation above about 52%; inconclusive means no clear call, values can overlap the other calls
# Numbers without * were called inactive; ? = inconclusive; nt = no result given. This is one part of a sample in which hits are shown more often than they occur.
SMILES,MITF inhib,STK33 kin inh,NOMO-1 viab,mut p53 react
C[C@@H]1CN([C@@H](C)CO)C(=O)Cc2cc(NC(=O)CCCCCC(=O)Nc3ccccc3N)ccc2O[C@@H]1CN(C)Cc1ccncc1,-16,nt,34,nt
N#CC1=C(N)C(C#N)=c2s/c(=C/c3cccc(F)c3)c(=O)n2C1c1cccc(F)c1 (configuration not stated),-13,12,116*,nt
C[C@@H]1CN([C@H](C)CO)C(=O)Cc2cc(NC(=O)NC3CCCCC3)ccc2O[C@@H]1CN(C)Cc1ccccc1,11,nt,42,-1
CSc1ccc(C2CN3CCCC3c3ccccc32)cc1 (configuration not stated),nt,nt,nt,1
O=C(O)CNc1ncnc2oc(-c3ccccc3)c(-c3ccccc3)c12,-7,43*,10,9
C=CCNC(=S)N1N=C2c3ccccc3CCC2C1c1ccccc1Cl (configuration not stated),6,nt,109*,nt
COc1ccc(C(=O)NCCCSc2nc(C(C)(C)C)cc(C(F)(F)F)n2)cc1,13,-2,16,16
Cc1noc(C)c1S(=O)(=O)Nc1cccc2c1O[C@H](CN(C)Cc1ccc(C(=O)Nc3ccccc3N)cc1)[C@H](C)CN([C@@H](C)CO)C2=O,9,nt,137*,nt
Cc1ccc(S(=O)(=O)Nc2cccc3c2O[C@H](CN(C)Cc2ccc(Oc4ccccc4)cc2)[C@@H](C)CN([C@@H](C)CO)C3=O)cc1,-2,nt,12,nt
Cc1ccc(C(=O)C2C(=O)C(=O)N(CCN(C)C)C23C(=O)N(C)c2ccccc23)cc1 (configuration not stated),nt,nt,nt,-17
C[C@H](CO)N1C[C@H](C)[C@@H](CN(C)Cc2ccc(C(F)(F)F)cc2)Oc2c(NC(=O)c3nc4ccccc4s3)cccc2C1=O,12,nt,106*,nt
CC1C(=O)C(=O)[C@@H]2O[C@@H]2C1=O (some centres not stated),-4,-2,96*,nt
C[C@H]1CN([C@@H](C)CO)C(=O)Cc2cc(NC(=O)Nc3ccccc3)ccc2O[C@@H]1CN(C)C(=O)Nc1ccc(C(F)(F)F)cc1,-9,1,10,-16
S=C(NCC1CC1)Nc1ccc2[nH]ccc2c1,-28,nt,-6,nt
CCC(C)CCC(O)C1=C(C)C(O)OC1=O (configuration not stated),2,-1,32,-5
COc1ccc(NC(=O)Nc2ccc3c(c2)C(=O)N([C@@H](C)CO)C[C@H](C)[C@H](CN(C)Cc2ccc(C(=O)Nc4ccccc4N)cc2)O3)cc1,-28,nt,50,nt
C=C1C(=O)O[C@@H]2/C=C(/CO)CC/C=C(/C)C[C@H](OC(=O)C(C)CO)[C@@H]12 (some centres not stated),6,2,118*,nt
O=C(CSc1nnc(-c2ccccc2)n1-c1ccccc1)Nc1c(F)cc(F)cc1Br,31,-3,1,0
C[C@H]1CN([C@@H](C)CO)C(=O)c2cccc(NC(=O)Nc3ccc(C(F)(F)F)cc3)c2O[C@@H]1CN(C)Cc1ccc(C(=O)O)cc1,-4,nt,-9,-1
CCSc1nc2ccccc2n1C(CC(=O)O)C(=O)O (configuration not stated),-8,6,12,2
C[C@@H]1CN([C@H](C)CO)C(=O)c2cccc(N(C)C)c2O[C@H]1CN(C)Cc1ccc(Cl)c(Cl)c1,5,nt,88*,-8
C[C@@H]1CN([C@@H](C)CO)C(=O)c2cccc(NC(=O)CCCCCC(=O)Nc3ccccc3N)c2O[C@H]1CN(C)CC1CC1,13,nt,128*,nt
C[C@H](CO)N1C[C@H](C)[C@H](CN(C)S(=O)(=O)c2ccccc2)Oc2ccc(NC(=O)Nc3ccc4c(c3)OCO4)cc2CC1=O,17,3,126*,nt
COc1cc(O)c(C(=O)c2c(C)cc(O)cc2OC)c(O)c1,-16,-3,121*,-12
C[C@@H]1CN([C@@H](C)CO)C(=O)c2cc(NC(=O)Nc3ccc(C(F)(F)F)cc3)ccc2O[C@H]1CN(C)CC1CCCCC1,-14,2,118*,nt
SMILES,MITF inhib,STK33 kin inh,NOMO-1 viab,mut p53 react
Cc1nn(C(C)(C)C)c(OC(=O)c2ccc(Cl)cc2)c1S(=O)(=O)c1ccccc1,30,2,121*,-30
CC(=O)OC(CCCCc1ccc(O)c(O)c1)CCc1ccc(O)c(O)c1 (configuration not stated),10,-3,35,nt
CN(C(=O)c1ccccc1)C(=O)N(C)C(=O)c1ccccc1,7,nt,-11,nt
C[C@H]1CN([C@@H](C)CO)C(=O)c2cc(NC(=O)CCCCCC(=O)Nc3ccccc3N)ccc2O[C@H]1CN(C)Cc1ccc(-c2ccccc2)cc1,11,nt,109*,nt
C[C@H]1CN([C@@H](C)CO)C(=O)Cc2cc(NC(=O)Cc3cn(C)c4ccccc34)ccc2O[C@@H]1CN(C)Cc1ccc(-c2ccccc2)cc1,42,4,122*,nt
C[C@@H]1CN([C@H](C)CO)C(=O)c2cc(NC(=O)CCC(F)(F)F)ccc2O[C@H]1CN(C)Cc1ccc(C(=O)Nc2ccccc2N)cc1,-2,nt,45,nt
COc1cc(-c2cc(O)c(OC)c(OC)c2)cc(O)c1OC,-13,-1,6,7
COc1ccc(C)cc1S(=O)(=O)N(CC(N)=O)c1ccc(Cl)cc1,0,2,4,-6
CC(C)(C)C(=O)Nc1ccc2c(c1)C(=O)C(=O)c1ccccc1-2,97*,-2,98*,22
COc1ccc2c(c1)OC/C(=C\c1ccc(OC)c(O)c1)C2=O,2,11,107*,nt
COc1cc(/C=C\C(=O)O)cc(OC)c1OC,nt,-2,nt,-4
COc1ccc(OC)c(C2C(C(=O)c3ccco3)C(=O)C(=O)N2CCN(C)C)c1 (configuration not stated),-6,-5,9,1
COc1ccc(S(=O)(=O)Nc2cccc3c2O[C@H](CN(C)Cc2ccc(C(=O)Nc4ccccc4N)cc2)[C@H](C)CN([C@H](C)CO)C3=O)cc1,7,nt,128*,nt
CCN(CC)C(=S)NC(=S)c1ccc(C)cc1,-4,nt,122*,nt
COc1ccc(CN(C)C[C@H]2Oc3c(NC(=O)Nc4ccc(OC)cc4)cccc3C(=O)N([C@H](C)CO)C[C@H]2C)cc1,-27,nt,2,2
C=C1C(=O)O[C@H]2[C@H]1[C@@H](OC(=O)C(C)(O)CCl)C(OC(C)=O)/C(C(=O)OC)=C\CC[C@@]1(C)O[C@H]21 (some centres not stated),53,0,109*,nt
O=S(=O)(NCCNC/C=C/c1ccc(Br)cc1)c1cccc2cnccc12,26,79*,58,-10
OC(COc1ccc(Nc2ccccc2)cc1)COc1ccc(Nc2ccccc2)cc1,4,nt,103*,nt
COC(=O)c1cc(O)c(C(=O)c2c(O)cccc2C(=O)O)c(O)c1,9,94*,6,nt
CC1(C)CC[C@]2(C(=O)O)CC[C@]3(C)C(=CCC4[C@@]5(C)CC[C@H](O[C@@H]6O[C@H](CO)[C@@H](O)[C@H](O)[C@H]6O)C(C)(C)C5CC[C@]43C)[C@@H]2C1 (some centres not stated),45,-8,120*,nt
COc1ccc(NC(=O)Nc2ccc3c(c2)C(=O)N([C@H](C)CO)C[C@H](C)[C@@H](CN(C)Cc2ccc(C(F)(F)F)cc2)O3)cc1,27,nt,107*,nt
CCn1c(SCC(=O)Nc2ccc3c(c2)OCCO3)nnc1-c1ccccc1O,-4,1,-3,-5
O=C(c1cccs1)n1nc(-c2ccccc2)nc1NCc1ccco1,-69,6,37,86*
Cc1ccc(S(=O)(=O)Nc2ccc3c(c2)C(=O)N([C@@H](C)CO)C[C@H](C)[C@@H](CN(C)Cc2ccc(Oc4ccccc4)cc2)O3)cc1,10,3,106*,nt

# Source: PubChem (Broad Institute)
